Experimental data as given in PubChem BioAssay AID720511 (Broad Institute, 2013).
The campaign covered roughly 350,000 compounds. About 1,300 (0.37%) were called active. Only a selection was taken, and actives are over-represented in it overall. Values without a mark were called inactive.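 The calls were made as follows: active = mean added fluorescence quench of at least 8% versus neutral control, with both replicates also reaching 8%; inconclusive = only one of the mean or replicate conditions met; inactive = mean below 8% and not both replicates reaching 8%.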

Test: F508del CFTR correction, initial screen, CFBE line, single point (AID 720511);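 also: cells transiently co-express mutant CFTR-F508del with the halide-sensitive YFP; corrector assay measuring rescue of mutant channel to the surface after 24 h compound exposure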
Conditions: CFBE cells, YFP halide quenching, at 7.58 µM, active compounds read high

| SMILES | activity (quench increase) |
| --- | --- |
| C[C@]12CCC3C(CC[C@H]4[C@H](O)[C@H](O)CC[C@]34C)C1CCC2=O (stereo not given in full) | 11.1% (active) |
| COC(=O)C1=C(c2ccc(OCc3ccccc3)cc2)C[C@@H]2CC[C@H]1N2C(=O)NCc1ccc(Cl)cc1 | 4.11% |
| C[C@]12CCC3C(CC[C@H]4C[C@@H](O)CC[C@]34C)C1C[C@@H](O)[C@H]2O (stereo not given in full) | 1.25% |
| C/C=C/c1ccc(C2[C@@H]3CN(Cc4cncnc4)C[C@H]2N3)cc1 (stereo not given in full) | 2.42% [% fluorescence drop versus neutral controls, stimulated with forskolin plus potentiator P3] |
| C[C@]12CCC3C(CC[C@H]4[C@H](O)[C@H](O)CC[C@]34C)C1CC[C@@H]2O (stereo not given in full) | 0.916% |
